Results from PubChem BioAssay (Tox21).
Results filed as inconclusive are left out. A call without a number means that no potency is given here. Calls of active or inactive are those of the source. Unless noted, calls follow the shape of the dose curve; as a rule, active = well fitted curve in the direction sought with a large enough effect in the repeat runs; inconclusive = weak or mixed curves; inactive = no such curve, though single readings can be large; an effect the other way counts as inactive or inconclusive.

Legend:
[1] = qHTS assay to identify small molecule antagonists of the glucocorticoid receptor (GR) signaling pathway - cell viability counter screen (AID 720693); also: nearly all actives have a fitted effect of over 55% in size; also: potency is read from the fitted curve at half-maximal effect
[2] = qHTS assay for identifying genotoxic compounds that show differential cytotoxicity against isogenic chicken DT40 cell lines with known DNA damage response pathways - wild type cell line (AID 743012); also: nearly all actives have a fitted effect of over 60% in size; also: potency is read from the fitted curve at half-maximal effect
Method in brief: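 First, wild type DT40 cells were plated at 300 per well and equilibrated about 0.5 h at 37 C/5% CO2. Next, compounds in DMSO were added and exposure lasted 40 h. Finally, CellTiter-Glo was added for 30 min at room temperature and luminescence recorded.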

[3] = qHTS assay for identifying genotoxic compounds that show differential cytotoxicity against isogenic chicken DT40 cell lines with known DNA damage response pathways - Rad54/Ku70 mutant cell line (AID 743015); also: nearly all actives have a fitted effect of over 60% in size; also: potency is read from the fitted curve at half-maximal effect
[4] = qHTS assay to identify small molecule antagonists of the androgen receptor (AR) signaling pathway - cell viability counter screen (AID 743033; also: nearly all actives have a fitted effect of over 45% in size)
[5] = qHTS assay to identify small molecule antagonists of the androgen receptor (AR) signaling pathway using the MDA cell line - cell viability counter screen (AID 743041; also: nearly all actives have a fitted effect of over 45% in size)
Method in brief: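 Viability counter screen run alongside the AR antagonist reporter: cells seeded 5 h before compound, R1881 added, 16 h incubation at 37C without CO2, fluorescent CellTiter-Fluor signal quantified.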

[6] = qHTS assay to identify small molecule antagonists of the thyroid receptor (TR) signaling pathway - cell viability counter screen (AID 743064); also: nearly all actives have a fitted effect of over 50% in size; also: potency is read from the fitted curve at half-maximal effect
Method in brief: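 In rat pituitary GH3.TRE-Luc reporter cells co-exposed to compound and 1 nM T3 for 23.5 h, cytotoxicity was assessed with CellTiter-Fluor in the same wells, read by fluorescence.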

[7] = qHTS assay to identify small molecule antagonists of the thyroid receptor (TR) signaling pathway (AID 743065); also: nearly all actives have a fitted effect of over 55% in size; also: potency is read from the fitted curve at half-maximal effect
Method in brief: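 GH3.TRE-Luc rat pituitary cells carrying two TR response elements driving luciferase were plated for 4 h, given compound plus 1 nM T3 (final), and incubated 23.5 h at 37 C. ONE-Glo luminescence measured reporter inhibition; CellTiter-Fluor fluorescence tracked cytotoxicity.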

[8] = tested on: thyroid hormone receptor (rat, GH3 cells); assay: qHTS assay to identify small molecule agonists of the thyroid receptor (TR) signaling pathway (AID 743066; calls by dose curve)
[9] = qHTS assay to identify small molecule antagonists of the estrogen receptor alpha (ER-alpha) signaling pathway - cell viability counter screen (AID 743074; calls by dose curve;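 also: HEK293 cells carrying ER-alpha-UAS-bla reporter stimulated with 17beta-estradiol; nearly all actives have a fitted effect of over 45% in size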; also: potency is read from the fitted curve at half-maximal effect)
[10] = qHTS assay to identify small molecule antagonists of the estrogen receptor alpha (ER-alpha) signaling pathway using the BG1 cell line - cell viability counter screen (AID 743081);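 also: compound given together with 17beta-estradiol as the ER stimulus; nearly all actives have a fitted effect of over 45% in size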; also: potency is read from the fitted curve at half-maximal effect
Aromatase (Homo sapiens) = Aromatase (Homo sapiens) (UniProt P11511); assay: qHTS assay to identify aromatase inhibitors (AID 743083); also: nearly all actives have a fitted effect of over 55% in size
[11] = biological target: Estrogen receptor (Homo sapiens) (UniProt P03372); assay: qHTS assay to identify small molecule antagonists of the estrogen receptor alpha (ER-alpha) signaling pathway (AID 743069; active = well fitted curve in the direction sought with a large enough effect in the signal ratio in the repeat runs, not every such curve was filed as active; the % refers to the signal ratio)
Method in brief: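 Estradiol-stimulated ER-alpha-UAS-bla HEK293 cells, 18 hr compound exposure at 37C. LiveBLAzer B/G substrate, 2 hr RT, fluorescence read.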

[12] = biological target: Estrogen receptor (Homo sapiens) (UniProt P03372); assay: qHTS assay to identify small molecule agonists of the estrogen receptor alpha (ER-alpha) signaling pathway (AID 743075; calls by dose curve;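 also: HEK293 GripTite cells with ER-alpha and UAS-driven beta-lactamase reporter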)
[13] = biological target: Estrogen receptor (Homo sapiens) (UniProt P03372); assay: qHTS assay to identify small molecule agonists of the estrogen receptor alpha (ER-alpha) signaling pathway using the BG1 cell line (AID 743079); settings: BG1Luc4E2 cells, ERE-luciferase agonist, 22 h; activation: at 70.3 µM (top of the series); also: nearly all actives have a fitted effect of over 20% in size
[14] = qHTS assay to identify small molecule antagonists of the estrogen receptor alpha (ER-alpha) signaling pathway using the BG1 cell line (AID 743080; calls by dose curve;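 also: BG1 cells stimulated with 17beta-estradiol alongside compound; nearly all actives have a fitted effect of over 25% in size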)
Method in brief: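 Quantitative HTS on the Tox21 10K library: BG1 cells with endogenous ER-alpha and ERE-luciferase reporter, 17beta-estradiol stimulation, 21.5 h compound exposure, luminescence endpoint with parallel fluorescence cytotoxicity counter-read.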

[15] = biological target: Androgen receptor (Homo sapiens) (UniProt P10275); assay: qHTS assay to identify small molecule agonists of the androgen receptor (AR) signaling pathway (AID 743036; active = well fitted activation curve with a large enough effect in the signal ratio in the repeat runs, with a control signal flat, not every such curve was filed as active; the % refers to the signal ratio; also: potency is read from the fitted curve at half-maximal effect)
Method in brief: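 Cell-based FRET reporter assay: HEK293 line with a UAS-beta-lactamase construct, compounds added in DMSO, 16 h exposure at 37C, then 2 h substrate step at room temperature and fluorescence intensity read.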

[16] = biological target: Androgen receptor (Homo sapiens) (UniProt P10275); assay: qHTS assay to identify small molecule agonists of the androgen receptor (AR) signaling pathway using the MDA cell line (AID 743040; also: nearly all actives have a fitted effect of over 20% in size; also: potency is read from the fitted curve at half-maximal effect)
Method in brief: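 Luminescence from ONE-Glo, read after 30 min at room temperature, reflects MMTV-driven luciferase in MDA-kb2 cells (AR- and GR-responsive). Treatment lasted 16 h at 37C, 0% CO2.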

[17] = biological target: Androgen receptor (Homo sapiens) (UniProt P10275); assay: qHTS assay to identify small molecule antagonists of the androgen receptor (AR) signaling pathway using the MDA cell line (AID 743042; also: nearly all actives have a fitted effect of over 55% in size; also: potency is read from the fitted curve at half-maximal effect)
Method in brief: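 MDA-kb2 cells (human breast carcinoma, stably carrying an MMTV-luciferase reporter responsive to AR and GR) were plated at 3,000 cells/well and preincubated 5 hr at 37C, then given compound plus R1881 agonist for 16 h. ONE-Glo luminescence was read.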

[18] = biological target: Androgen receptor (Homo sapiens) (UniProt P10275); assay: qHTS assay to identify small molecule antagonists of the androgen receptor (AR) signaling pathway (AID 743035; active = well fitted inhibition curve with a large enough effect in the signal ratio in the repeat runs, not every such curve was filed as active; the % refers to the signal ratio)
Method in brief: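 Beta-lactamase FRET read (2 h RT incubation with LiveBLAzer B/G) following 16 h of compound plus R1881 treatment of AR-UAS-bla HEK293 cells, which had been pre-incubated 4 h at 37C.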

Androgen receptor (Homo sapiens), sequence (P10275 whole entry, looked up): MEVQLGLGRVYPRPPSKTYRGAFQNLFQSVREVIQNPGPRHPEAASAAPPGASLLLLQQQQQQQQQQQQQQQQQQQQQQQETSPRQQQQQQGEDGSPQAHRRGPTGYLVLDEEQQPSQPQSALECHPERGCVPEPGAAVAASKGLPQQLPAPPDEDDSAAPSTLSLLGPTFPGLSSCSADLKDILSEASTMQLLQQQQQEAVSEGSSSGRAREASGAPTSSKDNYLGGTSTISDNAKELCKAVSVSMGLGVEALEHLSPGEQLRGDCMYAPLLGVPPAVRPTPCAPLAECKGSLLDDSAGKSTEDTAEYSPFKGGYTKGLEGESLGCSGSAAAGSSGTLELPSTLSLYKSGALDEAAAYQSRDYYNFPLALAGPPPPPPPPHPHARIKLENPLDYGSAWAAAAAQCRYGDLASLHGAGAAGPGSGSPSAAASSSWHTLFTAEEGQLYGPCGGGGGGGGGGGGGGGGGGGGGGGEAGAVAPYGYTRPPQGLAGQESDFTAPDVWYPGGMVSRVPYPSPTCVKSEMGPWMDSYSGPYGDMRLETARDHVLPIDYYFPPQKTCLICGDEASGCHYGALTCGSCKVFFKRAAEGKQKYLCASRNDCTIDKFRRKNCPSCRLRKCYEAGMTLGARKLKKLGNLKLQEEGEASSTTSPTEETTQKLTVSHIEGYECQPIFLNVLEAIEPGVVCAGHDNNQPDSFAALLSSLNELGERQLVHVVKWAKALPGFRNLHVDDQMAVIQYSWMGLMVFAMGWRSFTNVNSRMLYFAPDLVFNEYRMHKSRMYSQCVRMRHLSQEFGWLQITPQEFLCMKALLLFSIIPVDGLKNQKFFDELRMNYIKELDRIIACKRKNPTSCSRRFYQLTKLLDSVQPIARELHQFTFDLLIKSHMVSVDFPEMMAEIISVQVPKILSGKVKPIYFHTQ
Estrogen receptor (Homo sapiens), sequence (P03372 whole entry, looked up): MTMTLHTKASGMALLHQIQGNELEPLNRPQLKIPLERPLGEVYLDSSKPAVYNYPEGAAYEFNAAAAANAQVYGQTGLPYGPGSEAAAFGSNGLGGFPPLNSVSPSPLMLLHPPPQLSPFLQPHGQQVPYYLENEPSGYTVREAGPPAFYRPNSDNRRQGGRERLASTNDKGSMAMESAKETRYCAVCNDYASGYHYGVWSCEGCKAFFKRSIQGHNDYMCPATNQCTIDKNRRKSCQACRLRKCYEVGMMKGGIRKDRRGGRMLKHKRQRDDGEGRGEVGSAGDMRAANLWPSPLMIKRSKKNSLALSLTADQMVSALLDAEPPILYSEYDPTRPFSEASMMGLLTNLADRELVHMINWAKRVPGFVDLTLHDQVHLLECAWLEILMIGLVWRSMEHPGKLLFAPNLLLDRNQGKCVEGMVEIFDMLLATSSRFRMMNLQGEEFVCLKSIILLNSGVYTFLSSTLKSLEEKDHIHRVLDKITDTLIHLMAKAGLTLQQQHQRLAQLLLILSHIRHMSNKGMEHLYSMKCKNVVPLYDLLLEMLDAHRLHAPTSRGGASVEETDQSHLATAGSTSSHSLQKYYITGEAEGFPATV
Aromatase (Homo sapiens), sequence (P11511 whole entry, looked up): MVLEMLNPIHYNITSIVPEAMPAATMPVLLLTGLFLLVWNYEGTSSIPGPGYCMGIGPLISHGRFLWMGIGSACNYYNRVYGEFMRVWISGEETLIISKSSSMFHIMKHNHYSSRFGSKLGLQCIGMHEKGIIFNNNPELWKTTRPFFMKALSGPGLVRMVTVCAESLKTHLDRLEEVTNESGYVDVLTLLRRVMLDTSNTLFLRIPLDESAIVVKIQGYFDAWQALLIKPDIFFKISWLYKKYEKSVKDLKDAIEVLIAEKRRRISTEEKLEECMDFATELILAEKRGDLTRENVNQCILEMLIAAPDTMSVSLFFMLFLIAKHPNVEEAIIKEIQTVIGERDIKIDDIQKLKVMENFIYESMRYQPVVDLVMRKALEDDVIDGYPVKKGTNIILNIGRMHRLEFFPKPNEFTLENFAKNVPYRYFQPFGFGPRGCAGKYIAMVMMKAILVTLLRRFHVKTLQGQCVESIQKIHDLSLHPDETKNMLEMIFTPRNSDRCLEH

Row | SMILES | Potency [1] | Potency [2] | Potency [3] | Potency [4] | Potency [5] | Potency [6] | Potency [7] | Potency [8] | Potency [9] | Potency [10] | Potency (Aromatase (Homo sapiens)) | Potency [11] | Potency [12] | Potency [13] | Potency [14] | Potency [15] | Potency [16] | Potency [17] | Potency [18]
1 | OC1OC[C@@H](O)[C@H](O)[C@@H]1O (some centres undefined) | inactive | inactive | inactive | inactive | inactive | inactive | inactive | inactive | inactive | inactive | inactive |  |  |  |  |  |  |  | 
2 | O=P(O)(O)OC(CO)CO | inactive | inactive | inactive | inactive | inactive | inactive | inactive | inactive | inactive | inactive | inactive | inactive | inactive | inactive | inactive |  |  |  | 
3 | C=C1CC[C@H](O)CC1=C/C=C1\CCC[C@]2(C)[C@@H]([C@H](C)CCCC(C)(C)O)CC[C@@H]12 | 10.7 µM (active) | 5.96 µM (active) | 5.96 µM (active) | inactive | inactive | 11.9 µM (active) | 6.68 µM (active) |  | 23.9 µM (active) | inactive | inactive |  | inactive |  |  | inactive | inactive | 26.6 µM (active) | 
4 | CN[C@@H]1[C@H](O[C@H]2[C@H](O[C@H]3[C@H](O)[C@@H](O)[C@H](N=C(N)N)[C@@H](O)[C@@H]3N=C(N)N)O[C@@H](C)[C@]2(O)C=O)O[C@@H](CO)[C@H](O)[C@H]1O | inactive | inactive | inactive | inactive | inactive |  | inactive | inactive | inactive | inactive | inactive | inactive | inactive | inactive | inactive |  |  |  | 
5 | O=C(O)CN(CC(=O)O)CC1=CC2C(=CC1=O)Oc1cc(O)c(CN(CC(=O)O)CC(=O)O)cc1C21OC(=O)c2ccccc21 (centres undefined) | inactive | inactive | inactive | inactive |  |  | inactive | inactive |  |  | inactive |  | inactive |  | inactive |  | inactive | inactive | 
6 | CO[C@H]1C[C@H](O[C@H]2[C@H](C)O[C@@H](O[C@@H]3/C(C)=C/C[C@@H]4C[C@@H](C[C@]5(C=C[C@H](C)[C@@H](C6CCCCC6)O5)O4)OC(=O)[C@@H]4C=C(C)[C@@H](O)[C@H]5OC/C(=C\C=C\[C@@H]3C)[C@]54O)C[C@@H]2OC)O[C@@H](C)[C@@H]1O | 7.56 µM (active) | 5.31 µM (active) | 5.96 µM (active) | inactive | inactive | 2.66 µM (active) | 2.66 µM (active) |  | 16.9 µM (active) | 21.1 µM (active) | inactive |  | inactive |  |  |  |  |  | 
7 | CCCC(=O)O[C@]1(C(=O)COC(C)=O)CC[C@H]2[C@@H]3C[C@H](F)C4=CC(=O)C=C[C@]4(C)[C@@]3(F)[C@@H](O)C[C@@]21C | inactive | 26.6 µM (active) | 29.8 µM (active) | inactive | inactive | inactive | inactive | inactive | inactive | inactive | inactive | inactive | inactive | inactive |  |  |  |  | 
8 | CO[C@H]1C[C@H](O[C@H]2[C@H](C)[C@@H](O[C@@H]3O[C@H](C)C[C@H](N(C)C)[C@H]3OC(C)=O)[C@@H](C)C[C@]3(CO3)C(=O)[C@H](C)[C@@H](OC(C)=O)[C@@H](C)[C@@H](C)OC(=O)[C@@H]2C)O[C@@H](C)[C@@H]1OC(C)=O | inactive | inactive | inactive |  | inactive |  |  |  | inactive | inactive | inactive |  |  |  |  | inactive | inactive | inactive | inactive
9 | Nc1c(Br)cc(Br)cc1CNC1CCC(O)CC1 (centres undefined) | inactive | inactive |  | inactive | inactive |  |  |  | inactive | inactive | inactive | inactive | inactive | inactive | inactive | 4.77 µM (active) | 1.88 µM (active) | inactive | inactive
10 | CC1=C(C(=O)OCCN(Cc2ccccc2)c2ccccc2)C(c2cccc([N+](=O)[O-])c2)C(P2(=O)OCC(C)(C)CO2)=C(C)N1 (centres undefined) | inactive | 29.8 µM (active) | 26.6 µM (active) |  | inactive |  | 13.3 µM (active) | inactive | inactive | inactive |  |  | inactive | inactive | inactive |  |  |  | 
11 | Cc1ccccc1CNc1ncnc2c1ncn2[C@@H]1O[C@H](CO)[C@@H](O)[C@H]1O | inactive | 16.8 µM (active) |  | inactive | inactive | inactive | inactive | inactive | inactive | inactive |  |  |  | inactive | inactive |  |  |  | 
12 | CO[C@@H]1[C@@H](O[C@@H]2O[C@H](C)[C@@H](O[C@H]3C[C@@](C)(O)[C@@H](O)[C@H](C)O3)[C@H](N(C)C)[C@H]2O)[C@@H](CC=O)C[C@@H](C)[C@@H](O[C@@H]2CC[C@H](N(C)C)[C@@H](C)O2)/C=C/C=C/C[C@@H](C)OC(=O)C[C@H]1O | inactive | inactive |  | inactive | inactive |  |  |  | inactive | inactive | inactive | inactive | inactive | inactive | inactive |  |  |  | 
